Results as given in the supplement of paper PMC10849652.
Targets with a hit are over-represented here; the source holds about 8,800 in all. About 0.5% of all pairs of compound and target were hits. Values without a mark were called inactive.

Columns and labels:
Assay in all cases: log2 fold change, soluble protein after heating vs DMSO (PISA); higher = thermal stabilisation; K562 lysate, 10 uM; active = over 0.2 and 3.5 SD of the protein, either way, in both replicates (recomputed)
erlotinib = compound: C#Cc1cccc(Nc2ncnc3cc(OCCOC)c(OCCOC)cc23)c1 [erlotinib]
Outline: (§1)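 A 30 min treatment with 10 μM compound was applied to crude K562 extract at 1 mg/mL protein in PBS pH 7.4 with 1 mM MgCl2. Heating for 3 min spanned 48°C-58°C, after which aliquots were pooled, adjusted to 0.5% NP-40 at 4°C and spun at 21,000xg for 90 min. TMTpro 16plex LC-MS/MS of the supernatant, with channel sums equalised, gave values recorded as log-two fold change in thermal stability against solvent controls, from duplicates.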

[1] = compound: C1=CC(=CC=C1C2=NC3=C(N2)C=C(C=C3)C(=O)N)OC4=CC=C(C=C4)Cl
Outline: as §1

[2] = compound: C1=CC2=NC=CN=C2C=C1/C=C/3\C(=O)NC(=O)S3
Outline: as §1

[3] = compound: C1=CC=C(C=C1)C2=NC(=C(N2)C3=CC=NC=C3)C4=CC(=C(C=C4)Cl)O
Outline: as §1

[4] = compound: C1CCN(C1)C(=O)NC2=CC=CC(=C2)NC3=NC=C(C(=N3)NCCC4=CN=CN4)Br
Outline: as §1

[5] = compound: C1CN(CCC1(CC2=CC=C(C=C2)Cl)N)C3=NC=NC4=C3C=CN4
Outline: as §1

IRAK-1-4 Inhibitor I = compound: C1COCCN1CCN2C3=CC=CC=C3N=C2NC(=O)C4=CC(=CC=C4)[N+](=O)[O-] [IRAK-1-4 Inhibitor I]
Outline: as §1

ibrutinib = compound: C=CC(=O)N1CCC[C@@H](n2nc(-c3ccc(Oc4ccccc4)cc3)c3c(N)ncnc32)C1 [ibrutinib]
Outline: as §1

[6] = compound: CC(=O)c1cnc2ccc(-c3cc(Cl)c(O)c(Cl)c3)nc2c1N[C@H]1CC[C@H](CN(C)C)CC1
Outline: as §1

ralimetinib = compound: CC(C)(C)Cn1c(N)nc2ccc(-c3[nH]c(C(C)(C)C)nc3-c3ccc(F)cc3)nc21 [ralimetinib]
Outline: as §1

[7] = compound: CC(C)(O)CC(=O)NCCn1ccc2ncnc(Nc3ccc(Oc4cccc(C(F)(F)F)c4)c(Cl)c3)c21
Outline: as §1

[8] = compound: CC(C)C1=C2N=C(C=C(N2N=C1)NCC3=CC=CC=C3)NCCCCCCN
Outline: as §1

[9] = compound: CC1=C(C(CC(=O)N1)C2=CC=C(C=C2)C(F)(F)F)C(=O)NC3=C(C=C4C(=C3)C=NN4)F
Outline: as §1

[10] = compound: CC1=C(C2=C(C=C1)C(=O)C3=CC=CC=C3N2CCCN)C
Outline: as §1

[11] = compound: CC1=C(C=C(C=C1)NC(=O)C2=CC(=CC=C2)C(C)(C)C#N)NC3=CC4=C(C=C3)N=CN(C4=O)C
Outline: as §1

[12] = compound: CC1=C(C=C(C=C1)NC(=O)C2=CC(=CC=C2)N(C)C)NC(=O)C3=CC=C(C=C3)O
Outline: as §1

[13] = compound: CC1=CC=C(C=C1)SC2=C3C=C(SC3=CN=C2)C(=O)N
Outline: as §1

[14] = compound: C/C(=N\NC(=O)C1=CC(=CC=C1)S(=O)(=O)N2CCOCC2)/C3=C(C=CC(=C3)Cl)O
Outline: as §1

[15] = compound: C1=CC2=C(C=CC(=C2)/C=C\3/C(=O)NC(=NCC4=CC=CS4)S3)N=C1
Outline: as §1

[16] = compound: C1=CC=C2C(=C1)C3=NNC4=CC=CC(=C43)C2=O
Outline: as §1

Chain of UniProt Q8TDI8 (Q8TDI8 whole entry, looked up): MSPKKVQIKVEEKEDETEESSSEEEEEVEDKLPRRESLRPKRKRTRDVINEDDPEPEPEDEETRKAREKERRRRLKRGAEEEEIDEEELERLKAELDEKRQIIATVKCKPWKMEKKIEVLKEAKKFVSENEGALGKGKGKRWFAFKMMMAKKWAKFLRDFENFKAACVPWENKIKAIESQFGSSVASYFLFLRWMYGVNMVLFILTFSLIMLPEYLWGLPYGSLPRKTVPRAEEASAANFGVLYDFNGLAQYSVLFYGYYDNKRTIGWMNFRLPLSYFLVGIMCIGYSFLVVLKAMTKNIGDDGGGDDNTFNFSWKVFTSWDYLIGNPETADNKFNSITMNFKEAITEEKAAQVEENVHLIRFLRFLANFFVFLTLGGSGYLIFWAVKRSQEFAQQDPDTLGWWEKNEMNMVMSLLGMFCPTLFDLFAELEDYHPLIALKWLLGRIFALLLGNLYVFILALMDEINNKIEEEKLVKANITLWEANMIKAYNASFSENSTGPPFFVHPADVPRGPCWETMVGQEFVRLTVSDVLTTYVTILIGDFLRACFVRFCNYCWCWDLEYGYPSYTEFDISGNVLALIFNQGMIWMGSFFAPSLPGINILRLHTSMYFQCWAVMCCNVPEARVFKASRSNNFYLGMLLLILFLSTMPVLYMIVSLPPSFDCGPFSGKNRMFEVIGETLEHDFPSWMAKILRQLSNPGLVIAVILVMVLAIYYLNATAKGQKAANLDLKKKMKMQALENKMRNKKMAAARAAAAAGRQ
Chain of UniProt P04350 (P04350 whole entry, looked up): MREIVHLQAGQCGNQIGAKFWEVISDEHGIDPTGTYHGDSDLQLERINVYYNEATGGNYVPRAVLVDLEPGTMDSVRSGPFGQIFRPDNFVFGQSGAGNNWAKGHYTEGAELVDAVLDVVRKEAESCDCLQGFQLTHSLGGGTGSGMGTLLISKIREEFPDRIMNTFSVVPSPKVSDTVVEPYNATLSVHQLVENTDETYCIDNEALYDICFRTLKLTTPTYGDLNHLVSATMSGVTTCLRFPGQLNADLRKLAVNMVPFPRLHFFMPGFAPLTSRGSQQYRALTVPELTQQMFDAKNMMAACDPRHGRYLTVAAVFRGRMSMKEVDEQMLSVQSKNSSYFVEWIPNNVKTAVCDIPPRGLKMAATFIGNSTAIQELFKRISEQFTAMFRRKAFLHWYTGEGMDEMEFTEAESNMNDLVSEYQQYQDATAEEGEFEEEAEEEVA
Chain of UniProt P10646 (P10646 whole entry, looked up): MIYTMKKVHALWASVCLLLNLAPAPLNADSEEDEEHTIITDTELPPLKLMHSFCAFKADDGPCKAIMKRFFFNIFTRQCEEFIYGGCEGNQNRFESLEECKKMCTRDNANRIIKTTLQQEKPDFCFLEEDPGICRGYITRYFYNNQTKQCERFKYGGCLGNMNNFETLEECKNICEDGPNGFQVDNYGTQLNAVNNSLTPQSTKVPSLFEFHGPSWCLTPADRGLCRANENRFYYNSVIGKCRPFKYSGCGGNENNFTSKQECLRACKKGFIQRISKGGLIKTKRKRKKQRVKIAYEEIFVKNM
Chain of UniProt Q9NNW7 (Q9NNW7 whole entry, looked up): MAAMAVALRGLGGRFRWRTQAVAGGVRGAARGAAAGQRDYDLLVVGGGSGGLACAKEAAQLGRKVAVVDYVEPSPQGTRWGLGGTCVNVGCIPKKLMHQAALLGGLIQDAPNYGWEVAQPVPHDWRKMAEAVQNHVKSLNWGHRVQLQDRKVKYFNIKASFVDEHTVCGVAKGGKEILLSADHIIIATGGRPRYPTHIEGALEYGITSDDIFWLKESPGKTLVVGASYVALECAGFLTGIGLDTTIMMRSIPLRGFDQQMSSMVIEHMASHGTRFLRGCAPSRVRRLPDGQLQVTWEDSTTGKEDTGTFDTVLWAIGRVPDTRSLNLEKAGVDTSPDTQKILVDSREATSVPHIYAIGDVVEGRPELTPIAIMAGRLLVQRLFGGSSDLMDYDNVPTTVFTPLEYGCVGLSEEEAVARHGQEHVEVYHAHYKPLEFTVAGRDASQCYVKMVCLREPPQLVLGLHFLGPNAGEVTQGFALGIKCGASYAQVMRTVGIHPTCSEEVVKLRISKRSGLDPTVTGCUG
Chain of UniProt Q9UKE5 (Q9UKE5 whole entry, looked up): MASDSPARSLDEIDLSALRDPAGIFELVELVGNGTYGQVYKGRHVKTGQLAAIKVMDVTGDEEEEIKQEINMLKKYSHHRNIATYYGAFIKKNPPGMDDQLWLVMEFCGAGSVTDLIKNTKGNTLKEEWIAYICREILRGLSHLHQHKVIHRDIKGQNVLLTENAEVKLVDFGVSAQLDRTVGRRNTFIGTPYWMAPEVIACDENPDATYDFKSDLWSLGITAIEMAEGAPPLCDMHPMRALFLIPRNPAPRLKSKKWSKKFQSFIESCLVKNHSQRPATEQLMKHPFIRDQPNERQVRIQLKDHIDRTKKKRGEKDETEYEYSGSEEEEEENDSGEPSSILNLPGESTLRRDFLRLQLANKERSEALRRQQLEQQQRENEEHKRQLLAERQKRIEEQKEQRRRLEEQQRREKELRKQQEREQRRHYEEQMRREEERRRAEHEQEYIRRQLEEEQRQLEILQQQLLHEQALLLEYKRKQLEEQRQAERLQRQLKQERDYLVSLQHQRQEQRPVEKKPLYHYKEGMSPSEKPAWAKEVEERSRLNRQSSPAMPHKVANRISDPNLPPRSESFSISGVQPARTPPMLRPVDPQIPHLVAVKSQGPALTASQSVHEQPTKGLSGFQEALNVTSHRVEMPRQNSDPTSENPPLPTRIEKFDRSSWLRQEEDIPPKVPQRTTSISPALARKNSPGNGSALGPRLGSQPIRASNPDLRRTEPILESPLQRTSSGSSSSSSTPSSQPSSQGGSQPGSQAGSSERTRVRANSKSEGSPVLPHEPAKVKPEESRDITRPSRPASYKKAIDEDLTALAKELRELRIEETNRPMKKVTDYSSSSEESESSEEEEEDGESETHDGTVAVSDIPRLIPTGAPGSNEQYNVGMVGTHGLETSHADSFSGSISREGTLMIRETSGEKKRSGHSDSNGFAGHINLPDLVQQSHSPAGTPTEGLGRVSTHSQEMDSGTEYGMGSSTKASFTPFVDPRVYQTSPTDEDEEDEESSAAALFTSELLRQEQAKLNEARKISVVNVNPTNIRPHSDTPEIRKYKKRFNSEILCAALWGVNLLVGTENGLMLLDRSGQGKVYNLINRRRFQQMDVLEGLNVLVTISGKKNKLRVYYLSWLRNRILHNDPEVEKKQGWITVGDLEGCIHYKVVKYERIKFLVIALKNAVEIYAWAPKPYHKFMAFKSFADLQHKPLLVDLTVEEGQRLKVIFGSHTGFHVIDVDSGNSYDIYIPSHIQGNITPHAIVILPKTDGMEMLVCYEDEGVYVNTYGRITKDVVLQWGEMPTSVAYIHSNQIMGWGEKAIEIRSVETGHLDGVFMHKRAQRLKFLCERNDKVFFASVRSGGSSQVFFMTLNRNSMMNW
Chain of UniProt P62328 (P62328 whole entry, looked up): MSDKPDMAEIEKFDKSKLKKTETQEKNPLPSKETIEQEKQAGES
Chain of UniProt O75382 (O75382 whole entry, looked up): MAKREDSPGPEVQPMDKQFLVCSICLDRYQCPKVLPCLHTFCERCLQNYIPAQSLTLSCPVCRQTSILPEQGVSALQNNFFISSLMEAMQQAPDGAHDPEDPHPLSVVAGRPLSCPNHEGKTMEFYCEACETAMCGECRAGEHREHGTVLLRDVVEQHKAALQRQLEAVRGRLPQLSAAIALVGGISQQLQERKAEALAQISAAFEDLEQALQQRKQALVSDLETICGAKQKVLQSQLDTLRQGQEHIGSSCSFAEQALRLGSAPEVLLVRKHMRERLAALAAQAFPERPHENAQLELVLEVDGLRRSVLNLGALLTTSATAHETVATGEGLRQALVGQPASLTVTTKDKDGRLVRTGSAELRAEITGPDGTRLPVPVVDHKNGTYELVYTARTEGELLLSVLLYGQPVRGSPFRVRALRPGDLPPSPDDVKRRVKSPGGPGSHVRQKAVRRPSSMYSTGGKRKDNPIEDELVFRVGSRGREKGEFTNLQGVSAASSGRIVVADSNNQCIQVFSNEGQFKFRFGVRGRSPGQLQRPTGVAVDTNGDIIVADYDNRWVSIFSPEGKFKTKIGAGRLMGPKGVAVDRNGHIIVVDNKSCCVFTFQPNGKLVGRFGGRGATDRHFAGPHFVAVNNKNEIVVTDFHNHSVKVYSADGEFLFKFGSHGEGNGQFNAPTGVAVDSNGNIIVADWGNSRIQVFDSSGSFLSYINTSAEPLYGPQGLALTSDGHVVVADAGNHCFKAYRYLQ
Chain of UniProt P36897 (P36897 whole entry, looked up): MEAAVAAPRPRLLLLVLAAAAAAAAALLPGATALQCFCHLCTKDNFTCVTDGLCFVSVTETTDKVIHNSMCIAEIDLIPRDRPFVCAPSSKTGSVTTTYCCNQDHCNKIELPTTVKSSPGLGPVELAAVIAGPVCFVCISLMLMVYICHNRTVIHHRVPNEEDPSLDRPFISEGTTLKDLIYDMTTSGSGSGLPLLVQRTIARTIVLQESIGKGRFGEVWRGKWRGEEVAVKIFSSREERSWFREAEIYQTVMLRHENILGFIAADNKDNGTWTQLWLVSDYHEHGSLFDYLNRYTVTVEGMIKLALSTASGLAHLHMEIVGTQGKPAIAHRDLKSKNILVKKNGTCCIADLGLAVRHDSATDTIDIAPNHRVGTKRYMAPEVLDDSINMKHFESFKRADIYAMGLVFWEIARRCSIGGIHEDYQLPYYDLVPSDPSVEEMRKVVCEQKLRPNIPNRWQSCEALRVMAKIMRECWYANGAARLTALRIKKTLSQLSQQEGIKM
Chain of UniProt O60637 (O60637 whole entry, looked up): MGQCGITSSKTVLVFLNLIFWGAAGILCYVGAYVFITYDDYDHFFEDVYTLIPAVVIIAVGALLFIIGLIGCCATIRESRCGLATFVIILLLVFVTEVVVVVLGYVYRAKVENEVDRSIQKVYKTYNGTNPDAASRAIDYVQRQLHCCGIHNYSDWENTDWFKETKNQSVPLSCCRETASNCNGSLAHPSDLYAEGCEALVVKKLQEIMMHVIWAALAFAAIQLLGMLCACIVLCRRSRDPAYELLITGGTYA

| Target | log2 fold change (erlotinib) | log2 fold change [1] | log2 fold change [2] | log2 fold change [3] | log2 fold change [4] | log2 fold change [5] | log2 fold change (IRAK-1-4 Inhibitor I) | log2 fold change (ibrutinib) | log2 fold change [6] | log2 fold change (ralimetinib) | log2 fold change [7] | log2 fold change [8] | log2 fold change [9] | log2 fold change [10] | log2 fold change [11] | log2 fold change [12] | log2 fold change [13] | log2 fold change [14] | log2 fold change [15] | log2 fold change [16] |
| --- | --- | --- | --- | --- | --- | --- | --- | --- | --- | --- | --- | --- | --- | --- | --- | --- | --- | --- | --- | --- |
| TUBB4A (UniProt P04350) | 0.036 | 0.015 | -0.016 | -0.066 | 0.017 | -0.001 | 0.086 | 0.007 | -0.018 | 0.074 | 0.039 | 0.088 | 0.009 | -0.086 | -0.085 | -0.015 | -0.068 |  |  |  |
| UBAP2, A0A0D9SFI5 |  |  |  |  |  |  |  |  |  |  |  |  |  |  | 0.035 |  |  |  |  |  |
| TSPAN3 (UniProt O60637) | 0.002 | 0.058 |  | 0 | 0.006 | 0.032 | 0.091 |  | 0.008 | -0.069 | -0.025 | 0.05 | -0.173 | -0.099 |  | 0.135 | -0.04 | 0.012 | -0.073 | -0.135 |
| TMSB4X (UniProt P62328) | 0.079 | 0.084 | -0.031 | 0.002 | 0.018 | 0.085 | -0.083 | 0.519 | -0.03 | 0 | -0.072 | 0.033 | 0.122 |  | -0.025 | 0.075 | -0.064 |  |  |  |
| TXNRD2 isoform 3 (UniProt Q9NNW7) | 0.024 | 0.035 |  | 0.14 |  |  | -0.006 |  |  | -0.018 | -0.323 | -0.303 |  |  |  | 0.079 |  |  |  |  |
| UBR4 isoform 4 (UniProt Q5T4S7) | 0.121 | -0.073 |  | 0.136 | 0.119 | -0.094 | 0.097 |  | 0.131 | -0.092 | -0.201 | 0.111 |  | 0.331 |  | -0.02 | 0.034 | -0.209 | -0.071 | 0.016 |
| TFPI isoform 2 (UniProt P10646) |  |  |  |  |  |  |  |  |  |  |  |  |  |  | -0.034 |  |  | 0.01 | 0.113 | -0.171 |
| TNIK isoform 5 (UniProt Q9UKE5) |  |  | 0.008 | 0.134 |  |  | -0.038 | 0.07 | 0.345 | 0.016 | -0.026 |  |  | -0.091 | 0.276 | -0.004 | -0.136 |  |  |  |
| TGFBR1 isoform 2 (UniProt P36897) | 0.042 | -0.069 |  |  | 0.14 | -0.102 |  |  |  |  |  | -0.032 |  | -0.043 |  |  |  |  |  |  |
| TMC1 (UniProt Q8TDI8) | -0.028 | -0.007 |  | -0.072 | -0.148 | -0.081 | 0.099 |  | -0.016 | 0.156 | -0.185 | 0.204 | -0.034 |  | -0.104 | 0.017 | -0.045 | -0.001 | 0.013 | -0.071 |
| TLE3 (UniProt H0YL70) |  |  |  |  |  |  |  |  |  |  |  |  |  | 0.004 |  |  |  |  |  |  |
| TCF4 (UniProt P15884) |  |  |  | 0.005 | 0.234 | -0.165 | -0.152 |  | -0.285 | -0.069 | 0.005 |  | 0.007 | -0.019 | -0.056 | 0.003 | -0.035 |  |  |  |
| TENM4 (UniProt Q6N022) |  |  | -0.334 |  |  |  |  | -0.043 | 0.035 |  |  |  |  |  | 0.162 |  | -0.109 |  |  |  |
| TRIM3 (UniProt O75382) | 0.129 | -0.909 (active) |  |  | 0 | -0.265 |  |  | -0.06 |  |  | -0.09 |  |  |  |  | 0.048 | 0.2 | 0.098 | 0.012 |
